Columns and labels:
Settings in all cases: concentration: 1 μM, replicates: in singlicate; n = 1
MYO3B = test system: MYO3B
NDR1 = test system: T1, NDR1
T1 construct: gene STK38

NDR2 = test system: NDR2
NEK10 = test system: NEK10
NEK11 = test system: NEK11
NEK1 = test system: NEK1
NEK2 = test system: NEK2
NEK3 = test system: NEK3
NEK4 = test system: NEK4
NEK5 = test system: NEK5
NEK6 = test system: NEK6
NEK7 = test system: NEK7
NEK9 = test system: NEK9
NIK = test system: T2, NIK
T2 construct: gene MAP3K14

NIM1 = test system: T3, NIM1
T3 construct: gene MGC42105

NLK = test system: NLK
OSR1 = test system: T4, OSR1
T4 construct: gene OXSR1

PAK1 = test system: PAK1
PAK2 = test system: PAK2
PAK3 = test system: PAK3
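Also: KINOMEscan kinase panel screen.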

| Compound | %Inh (MYO3B) | %Inh (NDR1) | %Inh (NDR2) | %Inh (NEK10) | %Inh (NEK11) | %Inh (NEK1) | %Inh (NEK2) | %Inh (NEK3) | %Inh (NEK4) | %Inh (NEK5) | %Inh (NEK6) | %Inh (NEK7) | %Inh (NEK9) | %Inh (NIK) | %Inh (NIM1) | %Inh (NLK) | %Inh (OSR1) | %Inh (PAK1) | %Inh (PAK2) | %Inh (PAK3) |
| --- | --- | --- | --- | --- | --- | --- | --- | --- | --- | --- | --- | --- | --- | --- | --- | --- | --- | --- | --- | --- |
| Cc1cccc(-c2nc(-c3ccc(S(C)(=O)=O)cc3)sc2-c2ccncc2)c1 | 0% | 0% | 14% | 0% | 0% | 8% | 0% | 61% | 0% | 3% | 14% | 0% | 16% | 0% | 0% | 64% | 0% | 14% | 0% | 9% |
| COc1ccc(Nc2nccc(N3CCC(NC(=O)Nc4cc(C)ccc4C)C3)n2)cc1 (stereo not drawn) [GSK1379741] | 0% | 7% | 0% | 1% | 20% | 0% | 0% | 0% | 0% | 6% | 0% | 0% | 9% | 7% | 7% | 35% | 1% | 7% | 0% | 0% |
| c1ccc(-c2n[nH]cc2-c2ccnc3ccccc23)nc1 [GW271431] | 0% | 17% | 0% | 8% | 0% | 0% | 2% | 14% | 3% | 22% | 0% | 0% | 58% | 4% | 21% | 58% | 13% | 16% | 20% | 6% |
| Fc1ccc(-c2ncn(CCCN3CCOCC3)c2-c2ccccn2)cc1 [SB-211742] | 10% | 13% | 0% | 0% | 0% | 0% | 7% | 28% | 0% | 16% | 15% | 0% | 0% | 0% | 0% | 0% | 0% | 0% | 0% | 0% |
| N#Cc1c(N2CCOCC2)sc(-c2ccn[nH]2)c1-c1ccc(Cl)cc1 | 32% | 7% | 0% | 4% | 0% | 9% | 0% | 23% | 0% | 0% | 17% | 0% | 0% | 8% | 54% | 0% | 0% | 10% | 17% | 27% |
| COc1cc(Nc2nccc(N3CCC(NC(=O)c4cccc(NC(C)=O)c4)C3)n2)cc(OC)c1OC (stereo not drawn) [GSK1379754] | 0% | 19% | 0% | 20% | 0% | 48% | 7% | 54% | 24% | 100% | 37% | 68% | 49% | 23% | 5% | 0% | 6% | 20% | 20% | 26% |
| COc1ccc(COc2cc(-n3cnc4ccccc43)sc2C(N)=O)cc1 [GSK1024304] | 0% | 6% | 0% | 19% | 0% | 0% | 0% | 0% | 0% | 7% | 0% | 0% | 5% | 10% | 28% | 0% | 14% | 1% | 4% | 1% |
| NS(=O)(=O)c1cccc(-c2ccc3nccc(-c4cccc(S(N)(=O)=O)c4)c3c2)c1 [GW867253] | 0% | 41% | 19% | 20% | 8% | 0% | 0% | 29% | 0% | 7% | 0% | 0% | 0% | 32% | 0% | 0% | 0% | 7% | 53% | 0% |
| O=C(Nc1cccc(-c2nn3ncccc3c2-c2ccnc(Nc3cccc(C(F)(F)F)c3)n2)c1)c1c(F)cccc1F [GSK299495] | 4% | 0% | 0% | 17% | 19% | 0% | 0% | 11% | 0% | 13% | 0% | 0% | 0% | 0% | 25% | 70% | 23% | 0% | 0% | 10% |
| COc1ccc(S(=O)(=O)NC2CCN(c3cc(C)nc(Nc4cccc(C#N)c4)n3)CC2)cc1.O=C(O)C(F)(F)F [GSK1653539] | 0% | 35% | 0% | 23% | 0% | 0% | 3% | 0% | 0% | 2% | 0% | 0% | 0% | 5% | 0% | 50% | 0% | 3% | 0% | 0% |
| Nc1nccc(-c2c(-c3ccc(F)cc3)ncn2C2CCN(CC(F)(F)F)CC2)n1 [SB-236560] | 0% | 38% | 0% | 42% | 0% | 0% | 0% | 24% | 0% | 16% | 0% | 0% | 20% | 13% | 50% | 60% | 0% | 0% | 0% | 100% |
| Cn1cc(-c2ccc3c(c2)CCN3C(=O)Cc2ccccc2Cl)c2c(N)ncnc21 [GSK2608885] | 33% | 21% | 0% | 0% | 0% | 0% | 79% | 0% | 5% | 7% | 3% | 17% | 33% | 8% | 7% | 86% | 10% | 44% | 13% | 28% |
| O=C(NCCCN1CCOCC1)c1cccc(Nc2nccc(Nc3ccc(Oc4ccccc4)cc3)n2)c1 [GW663929] | 0% | 40% | 41% | 0% | 13% | 11% | 6% | 5% | 0% | 24% | 15% | 28% | 28% | 3% | 28% | 27% | 0% | 9% | 15% | 0% |
| Cc1ccc(NC(=O)c2ccnc(N3CCN(C)CC3)c2)cc1-c1ccc(C(=O)NCC2CC2)cc1 [GW775604] | 22% | 27% | 0% | 0% | 0% | 20% | 0% | 20% | 0% | 0% | 0% | 0% | 0% | 4% | 0% | 0% | 0% | 9% | 37% | 0% |
| Cc1ccc(C(=O)NCC(N)=O)cc1-n1c(C)cc(OCc2ccc(F)cc2F)c(Br)c1=O | 15% | 24% | 13% | 0% | 0% | 0% | 10% | 29% | 0% | 0% | 4% | 12% | 4% | 0% | 0% | 14% | 0% | 16% | 14% | 37% |

Reference: article PMC5540273 (PLoS ONE, 2017)
